# aSyn UTR act: Activators working through SNCA 5'UTR binding (MLPCN). alpha-synuclein 5'UTR reporter, activators screen. activity score, % (tested at 7.5 µM), hits read low. 300,000 tested, 7.1% active. AID 1814; in the data active = activity score below about -60%
# Active calls of the source: *. These entries were drawn from the full list.
SMILES,aSyn UTR act
O=C(Nc1nc2c(s1)CCCC2)c1cccnc1,-164*
COC(=O)c1ccc(CN2C(=O)NC(Cc3c[nH]c4ccccc34)C2=O)cc1 (stereo unspecified),-95*
O=C(/C=C/c1ccccc1)NCCc1ccccc1,-154*
COc1ccc(-c2csc(NC(=O)C3=COCCO3)n2)c(OC)c1,-86*
O=C(CSC1=NCCS1)Nc1nc2ccccc2s1,-154*
CC(=O)n1nc(-c2ccc(C)cc2)nc1NCc1ccco1,-161*
CC(/C=N/Nc1nc(C)cc(C)n1)=C\c1ccc(C(C)C)cc1,-153*
COc1ccc(/C=C/c2cc(C(F)(F)F)on2)cc1,-157*
Cc1ccc(-c2cc(C(=O)NCc3cccs3)no2)cc1,-122*
CCc1ccccc1OCC(=O)Nc1nc(-c2cccnc2)cs1,70
COc1ccccc1NS(=O)(=O)c1cccc(-n2c(O)c(C=Nc3ccccc3C(=O)O)c3ccccc3c2=O)c1,-66*
O=C(Nc1ccc(S(=O)(=O)NC2=NCCCCC2)cc1)c1ccc([N+](=O)[O-])s1,-66*
Cc1cnn(C(=S)NCCc2ccccc2)c1,-136*
COc1ccccc1CNC(=O)CSc1ccsc1[N+](=O)[O-],-114*
CCC(N=c1cc(-c2ccc(OC)cc2)oc2ccc(C)cc12)C(=O)O (stereo unspecified),-120*
O=C(CCN1C(=O)/C(=C\c2ccccc2F)SC1=S)N1CCCCC1,-117*
Cc1ccc2nc(-c3ccc(NC(=O)CSCC(=O)O)cc3)sc2c1,-197*
Cc1ccc(C#N)c(SCc2nnc(-c3ccc(Cl)cc3)o2)n1,90
CCC(CC)C(=O)Nc1ccc(Nc2ccccc2)cc1,-100*
CCOC(=O)c1sc(Nc2nc3c(F)cccc3s2)cc1C,-280*
COc1ccc(-c2cn3cccc(C)c3n2)cc1Br,-259*
Cc1cc2sc3ccccc3c(=O)c2c(C)c1O,-96*
CC(=O)/C(N=Nc1ccc2c(c1)OCO2)=C(\C)O,-245*
Nc1nc(-c2ccc3ccccc3c2)cs1,-193*
Cc1ccc(NC(=S)NNC(=O)c2nn(C)c(C)c2Cl)cc1,-276*
SMILES,aSyn UTR act
CC(C)c1ccc2c(c1)C1Cc3ccccc3C1N2 (stereo unspecified),-196*
O=C(/C=C/Nc1cccc(O)c1)c1ccccc1,-180*
Clc1cccc(N/N=C/c2ccc(N3CCOCC3)cc2)c1,-183*
COc1ccc(-c2ccc(-c3noc(C)n3)c(OC)n2)cc1,-146*
CC(=O)/C(=N/Nc1ccc(Br)cc1)N1CCCc2ccccc21,61
Cc1sc2ncn(/N=C/c3ccco3)c(=O)c2c1C,-67*
O=C(COC(=O)C1CC1)c1c[nH]c2ccccc12,-177*
O=C(Nc1ccc(NC(=O)c2cccs2)cc1)c1ccco1,-232*
Cc1cc(C)cc(N=c2c([N+](=O)[O-])nn(-c3cccc(Cl)c3)n2O)c1,-66*
Cc1ccc(-c2cnc(N)n2C)cc1C,-71*
O=C(NC1CCCC1)c1cc(-c2cccs2)on1,-343*
S=C(Nc1ccccc1Cl)N1CCC(c2ccccc2)C1 (stereo unspecified),-120*
Nc1c(C(=O)c2ccc(Br)cc2)oc2ccccc12,-174*
COc1ccc(NC(=O)N2CCCC(c3nc(-c4ccc(C(C)C)cc4)no3)C2)cc1 (stereo unspecified),-164*
COc1ccc(CN(C(=O)c2cc3ccccc3oc2=O)C2CCS(=O)(=O)C2)cc1OC (stereo unspecified),-115*
O=C(NC(C(=O)c1ccccc1)N1CCCCC1)c1ccccc1 (stereo unspecified),-87*
Cc1ccc(OCCn2c(=O)n(C)c3ccccc32)cc1,-123*
COc1ccc2nc(NC3=NCCC3)sc2c1,-179*
N#C/C(=C\c1cc(Cl)c(OCc2ccc(Cl)cc2)c(Cl)c1)C(N)=O,-143*
O=C(Nc1ncc([N+](=O)[O-])s1)c1ccc2c(c1)OCO2,103
O=C(Nc1ccccc1O)c1c(O)c2c([nH]c1=O)CCCC2,-182*
CCOc1nc(C)ccc1-c1noc(-c2cccnc2)n1,-85*
CNc1nc(-c2ccc3c(c2)CCN3C(=O)CC(C)(C)C)c(C)s1,-118*
CCNC(=S)NNC(=O)c1csc(C(C)C)c1,-76*
COc1ccc(Oc2ccc(/C=C/C(=O)c3ccc(O)cc3)cc2[N+](=O)[O-])cc1,-97*
SMILES,aSyn UTR act
c1cc2c(cc1C1CCCCC1)c1c3n2CCCNC3CCC1 (stereo unspecified),87
CCC(=O)c1cn(CC(=O)NCc2ccco2)c2ccccc12,-65*
O=C(c1ccc(F)cc1)c1cc2ccccc2o1,-171*
Cc1ccc(NC(=O)c2cc(-c3cccc(O)c3)on2)cc1C,-115*
CCN(CC)CCNC(=O)c1nn(-c2ccc(C)cc2)c(=O)c2c1c1ccccc1n2C,-64*
CC(C)(C)C1CCc2c(sc(NC(=O)c3cccs3)c2C(N)=O)C1 (stereo unspecified),-158*
COc1ccc(/C=C/C(=O)c2ccc[nH]2)cc1OC,-146*
CC1CC1C(=O)Nc1nc2ccc(Cl)cc2s1 (stereo unspecified),-134*
CC(=O)Nc1ccc(N=C(C2=C(O)c3ccccc3C2=O)c2ccccc2)cc1,-64*
O=C(Cc1csc(Nc2nc(=S)[nH]c3ccccc23)n1)NCCCN1CCN(c2ccccc2F)CC1,92
COc1cc(OC)cc(C(=O)Oc2c(CN3CCOCC3)cc(Cl)c3cccnc23)c1,92
COc1ccc(N/C=C/C(=O)c2cc(OC)c(OC)c(OC)c2)cc1,60
O=C(N/N=C/c1c[nH]c2ccccc12)c1cc(-c2ccc(-c3ccccc3)cc2)n[nH]1,-146*
Cc1cccn2cc(-c3ccccc3)nc12,-152*
Brc1ccc(-c2cn3nc4c(nc3n2)CCCC4)cc1,93
Cc1ccc(/C=N/NC(=O)Nc2ccccc2)o1,-80*
O=C(c1ccc(-c2ccccc2Cl)o1)N1CCN(S(=O)(=O)c2cccs2)CC1,-114*
Cc1ccccc1/C(N)=N/OC(=O)c1cccs1,-120*
O=C(O)c1cccc(N/N=C/c2ccc(OC(F)(F)F)cc2)c1,64
COc1cc(C2=NOC(C(=O)Nc3ccc(C(C)=O)cc3)C2)cc(OC)c1OC (stereo unspecified),-80*
COCC(=O)Nc1ccccc1C(=O)Nc1ccc(OC)cc1,-90*
COc1ccc(C2CC(C)(c3ccc(OC)cc3)Nc3ccccc3N2)cc1 (stereo unspecified),-192*
Cc1ccc(N=Cc2ccc(O)cc2O)cc1F,-84*
O=C1/C(=C/Nc2cccc([N+](=O)[O-])c2)CCc2ccccc21,-186*
O=c1[nH][nH]c(-c2ccccc2O)c1C(C[N+](=O)[O-])c1ccc(Cl)cc1Cl (stereo unspecified),-83*
SMILES,aSyn UTR act
COc1ccc(CNc2nc3nc(C)c(Cl)c(C)n3n2)cc1,-65*
CC(=O)c1cnc2cc(-c3ccc(C)cc3)nn2c1C,-243*
CS(=O)(=O)c1nc(S(=O)(=O)c2ccc(Cl)cc2)c(N2CCC3(CC2)OCCO3)s1,-156*
C1CCC(c2nn3c(-c4n[nH]c5c4CCC5)nnc3s2)CC1,56
CNC(=O)c1ccc(-c2ccc(F)cc2)s1,-101*
Cc1ccc(C(=O)Nc2ccc(Cl)cc2C)c(Cl)c1,-71*
NC(=O)C1CCN(C(=S)c2ccc(-c3ccc(Br)cc3)o2)CC1,-127*
Cc1nc(NC(=O)c2cncc(Br)c2)ccc1Br,-109*
Cc1cnc(C(=O)NCCc2ccc(Cl)cc2)cn1,-114*
Cc1ccccc1-c1noc(C2CCCCC2)n1,-71*
Cn1c(C(=O)N2COCC2(C)C)cc2c(=O)n3ccccc3nc21,-81*
O=C(NCCc1c[nH]c2ccccc12)c1ccc(F)cc1F,-145*
Cc1c(C(=O)/C=C/c2cccs2)oc2ccc(F)cc12,-202*
COc1cccc(C2(O)CC(C(F)(F)F)=NN2C(=O)c2ccccn2)c1 (stereo unspecified),-113*
O=C(c1cnc2nc3ccccc3n2c1)c1cc(F)ccc1O,-78*

# High-throughput results as filed in PubChem.
